Whole data set: some 16,000 sequences, median “Z-score” near -0.37, cut for the highest 2% near 3.2. The entries come from a sample that favours the highest values as a whole.
Test system: RBM10 RRM1-ZnF (GST-tagged construct)
Experiment: RNAcompete 7-mer binding Z-score; higher = stronger binding preference
Protocol: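 RNAcompete: 20 pmol GST-tagged RBM10 RNA-binding constructs were incubated with a designed RNA pool of about 241,000 sequences up to 41 nt (1.5 nmol) on glutathione beads for 30 min at 4 °C and washed. Bound RNAs were identified by microarray hybridisation. Each RNA 7-mer is scored by a one-sided Z-score of its enrichment, computed over probes that contain the 7-mer within longer pool sequences.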

| Sequence | RNAcompete 7-mer binding Z-score |
| --- | --- |
| CGGGAUG | 2.48 |
| UGGAGGG | 4.07 |
| UACGAGU | -0.155 |
| CCGGGGG | 1.54 |
| UGGUGGG | 4.74 |
| UUACGCU | -0.5 |
| GGACAAU | 0.927 |
| UGGAAGU | 1.79 |
| CAGGUUG | 2.04 |
| AGAAGAG | 1.64 |
| UAAGGAA | 1.64 |
| AGGUGUA | 1.74 |
| AGGGUCA | 1.14 |
| GGGAGCG | 3.35 |
| ACGGGUU | 2.65 |
| AUAGGGG | 3.9 |
| CUGAGGC | -0.0155 |
| GUGGAGG | 3.91 |
| GACUAUA | -0.542 |
| UUAGGGU | 2.78 |
| GGGGGGC | 2.37 |
| AUGGGUU | 2.89 |
| AAAAGGG | 3.8 |
| UGCUAGA | -0.233 |
| AGGGUUA | 3.55 |

| Sequence | RNAcompete 7-mer binding Z-score |
| --- | --- |
| GAGAGGG | 2.7 |
| AAGGGGC | 3.13 |
| UAGGGUU | 3.33 |
| UAGGGCU | 1.42 |
| GGGUGGA | 4.53 |
| GAAUGAC | 0.16 |
| UUGAGGA | 1.14 |
| GGGUGAU | 3.22 |
| AAUUGGG | 2.54 |
| UAGGGGC | 2.25 |
| GGAUGUA | 1.7 |
| GAGGGUU | 3.03 |
| CACGGGG | 2.66 |
| CGACCGA | -0.519 |
| CACAUGU | -0.448 |
| AACAGAA | -0.0447 |
| AGGAUGG | 3.77 |
| AUGGGUG | 4.03 |
| UUAUCAG | -0.399 |
| CGGGUAA | 1.89 |
| GUUGCGU | 0.257 |
| AGGGAAA | 4.7 |
| GAUGGGG | 4.43 |
| AAAGGAG | 3.8 |
| UGGGGUC | 2.57 |

| Sequence | RNAcompete 7-mer binding Z-score |
| --- | --- |
| GGAGGAA | 2.93 |
| AUAUCCU | -0.789 |
| CGUGAUC | -0.704 |
| CUAUGGG | 1.13 |
| CGUGGGU | 2.81 |
| GAUGAGU | 1.06 |
| AUAGGGC | 1.72 |
| ACUGGGG | 1.89 |
| GAGCUGA | 0.417 |
| AAUAGGG | 3.28 |
| CACAACA | -0.363 |
| AGGGACG | 2.13 |
| UGGUGUG | 2.77 |
| UGAGGGU | 3.48 |
| GGUUUUG | 2.03 |
| GGCGGGC | 2.11 |
| UCCUUUG | -0.876 |
| GUCCAGA | -0.474 |
| GCGUUUA | -0.535 |
| GGGAACA | 2.67 |
| ACGCUCG | -0.636 |
| AGUACAA | -0.158 |
| AGCGGGU | 3.07 |
| CGGUGUG | 1.72 |
| GGAGUUG | 2.64 |

| Sequence | RNAcompete 7-mer binding Z-score |
| --- | --- |
| GUACCAG | -0.035 |
| AUUGGGG | 3.01 |
| GACGGGG | 3.13 |
| CAGUAUU | -0.646 |
| UCUGGUA | -0.435 |
| AAUUGCC | -0.626 |
| CGACGCA | -0.36 |
| AGGGAGG | 3.68 |
| ACACGGC | -0.191 |
| CGGGUUG | 2.79 |
| GUUUGGG | 3.59 |
| UGGCGGU | 1.49 |
| AAUAGGC | 0.192 |
| CGAGGUU | 0.846 |
| CGGGAGA | 1.24 |
| UACAAGA | -0.295 |
| CCUACCU | -0.766 |
| AGGGUUC | 0.985 |
| AUGGAUU | 1.71 |
| UCUUAUC | -0.86 |
| UUGCACU | -0.639 |
| GCUCCCA | -0.574 |
| ACGAUUA | -0.366 |
| AUUGGUG | 2.27 |
| GGGAGUG | 3.73 |

| Sequence | RNAcompete 7-mer binding Z-score |
| --- | --- |
| CAUAGGA | 0.54 |
| UGACACG | 0.0138 |
| GAUAAGU | 0.313 |
| GUUCUGU | -0.431 |
| GGGUAUC | 2.04 |
| GACCAUU | -0.915 |
| UCAUCUG | -0.844 |
| UCGUACU | -0.539 |
| CCGGGGU | 2.08 |
| AAGGUGA | 3.66 |
| UAGUCAU | -0.444 |
| AGCUAUG | -0.168 |
| GCGAGGG | 3.54 |
| GAAACGU | -0.00246 |
| CGGGGAG | 2.57 |
| AGUGUGG | 2.95 |
| UAAGGUG | 2.16 |
| CAGUGAG | 0.706 |
| UAUGGAG | 1.67 |
| AUAAGGG | 3.77 |
| UUAUCGG | -0.171 |
| UGCGGGG | 3.26 |
| GGAGGGA | 4.01 |
| AUUCAAA | -0.662 |
| UGGGGGG | 4.02 |

| Sequence | RNAcompete 7-mer binding Z-score |
| --- | --- |
| AAACCCA | -0.701 |
| UGGGGCG | 2.54 |
| AAGGUGU | 2.55 |
| CAAUGUC | -0.75 |
| AAGCUGG | 0.904 |
| CUGGGUA | 2.13 |
| CGGGAAU | 1.68 |
| AUUUAAG | -0.298 |
| GAAUGGG | 4.76 |
| GGUAAAG | 3.32 |
| UCGACGA | -0.327 |
| AAAGGAC | 2.39 |
| ACAGAGG | 1.59 |
| UCGUCAA | -0.594 |
| UAAGGAG | 1.97 |
| AAACCAC | -0.519 |
| AUAGAAU | -0.132 |
| CAUGGAA | 1.1 |
| GGACAGU | 0.842 |
| CCAGACC | -0.642 |
| UAGGGUC | 1.55 |
| GGGUAAA | 3.98 |
| AAGGGUU | 4.07 |
| UAAGGCU | 0.183 |
| GGUAGAG | 3.37 |

| Sequence | RNAcompete 7-mer binding Z-score |
| --- | --- |
| CCAGGGU | 1.29 |
| CCGACGC | -0.477 |
| UAGUUAA | -0.373 |
| UUUCGAA | -0.678 |
| GGGUGGC | 2.89 |
| GUAAGGA | 2.67 |
| UUGGGUA | 2.33 |
| GGGGGGA | 3.3 |
| GGAGCGA | 2.71 |
| UGGGAUA | 3.05 |
| AUCCGGU | -0.227 |
| UGGGUCG | 2.09 |
| CAAAGGG | 2.23 |
| ACUUAGU | -0.435 |
| GUGGAAG | 3.83 |
| GGGGAUC | 2.29 |
| AUGGCAU | 0.514 |
| GAGGUGU | 2.37 |
| CGAAGGA | 1.62 |
| CGGACGG | 1.32 |
| UGGGGUG | 4.74 |
| CCACUGG | -0.152 |
| UGGAUGA | 2.17 |
| UGGCGUA | 0.316 |
| GUUACCG | -0.0999 |

| Sequence | RNAcompete 7-mer binding Z-score |
| --- | --- |
| UGGUAGG | 2.98 |
| GUGGGUC | 2.36 |
| GCUUGUC | -0.665 |
| AUCCCGG | -0.513 |
| CCAUGGU | 0.254 |
| GCAGCGC | -0.178 |
| AAGGAGG | 4.7 |
| AUCCGAU | -0.717 |
| GCGUAGC | -0.0155 |
| AUGGGUC | 2.19 |
| GUGGAAC | 1.61 |
| CCGUUCC | -0.967 |
| AGGAACC | -0.139 |
| CGCGGCG | 1.25 |
| UAAGGGA | 3.27 |
| UUCACGG | -0.448 |
| AACGGUG | 1.56 |
| ACCCACU | -0.675 |
| UCGGGUA | 1.4 |
| UGCUUGA | -0.737 |
| UCUGACG | -0.535 |
| UCUUGAA | -0.785 |
| CGAAGGG | 2.43 |
| AAGGUUG | 3.49 |
| AUCUAAC | -0.681 |

| Sequence | RNAcompete 7-mer binding Z-score |
| --- | --- |
| AUGGAGA | 2.62 |
| GGUGAGA | 2.57 |
| GUGUCCA | -0.457 |
| AGGUGAU | 1.8 |
| UUGGGAC | 1.58 |
| GGGGGUC | 2.18 |
| GGGAUAC | 2.5 |
| GGUUAGU | 1.7 |
| AUUGGGA | 2.83 |
| GGGUGGG | 4.82 |
| GGUUAGG | 4.59 |
| GUCCAUU | -0.818 |
| GGUGUGG | 4.32 |
| UAAUGCA | -0.386 |
| CGGGUCU | 0.339 |
| GGGGUAA | 4.14 |
| GGGGGUA | 3.99 |
| GGAGGCU | 1.41 |
| AGAAGAA | 1 |
| CGGAGGG | 2.91 |
| GGAAGGU | 4.23 |
| UUCCAUC | -0.675 |
| AUGGGGU | 3.92 |
| GAAAAAG | 1.49 |
| GGGGAAG | 4.31 |

| Sequence | RNAcompete 7-mer binding Z-score |
| --- | --- |
| GUUCGAG | -0.00571 |
| GAGGACC | 0.235 |
| UAAGGGC | 1.49 |
| GCAUUUG | -0.477 |
| AUCCUAC | -0.87 |
| GAAUGGC | 1.27 |
| AGGAGGA | 2.25 |
| AGAAGGA | 3.99 |
| UUUUCUU | -0.772 |
| AAUGGUA | 2.63 |
| UGGUGGA | 2.86 |
| UGUAGGG | 3.6 |
| CAGCCUG | -0.513 |
| ACGGGUC | 1.19 |
| CAUAAGA | -0.513 |
| UCCAGUU | -0.639 |
| GGGCAGA | 2.45 |
| CAGGGUA | 2.99 |
| GAAGGAA | 4.56 |

From the supplement of paper PMC5499739
